Data published in PubChem BioAssay (Tox21).
Records with an inconclusive call do not appear. Calls of active or inactive are those of the source. The call rests on the fitted dose curve; in most records, active means well fitted cell-killing curve with a large enough effect in the repeat runs; inconclusive means weak or mixed curves, or effect the other way; inactive means flat fitted curve, though single readings scatter.

Assay: qHTS assay to identify small molecule agonists of the TGF-beta/Smad signaling pathway - cell viability counter screen (AID 1346829); further: top concentration of the series differs between compounds; nearly all actives have a fitted effect of over 45% in size
Conditions: SBE-bla HEK293T viability, CellTiter-Glo luminescence, 5 h; series mostly up to 76.8 µM
Description: National Center for Advancing Translational Sciences [NCATS]
NIH Chemical Genomics Center [NCGC]
U.S. Environmental Protection Agency [EPA]
National Institutes of Environmental Health Sciences [NIEHS]
National Toxicology Program [NTP]
U.S. Food and Drug Administration [FDA]
Transforming growth factor beta (TGF-beta) superfamily consists of a large number of structurally related dimeric proteins that act as hormones or local mediators in regulating a wide range of biological functions. This superfamily includes TGF-betas themselves, the bone morphogenetic proteins (BMPs) and the activins. These ligands induce oligomerization of serine/threonine receptor kinases and phosphorylate the cytoplasmic signaling molecules of Smad protein family. CellSensor SBE-bla HEK 293T cell line (Life Technologies, Carlsbad, CA), responsive to TGF-beta was used to screen Tox21 10K compound library for identification of agonists/antagonists of the Smad signaling pathway. This cell line contains a beta-lactamase reporter gene under control of the Smad binding element (SBE) stably integrated into HEK 293T cells. Also cytotoxicity of the compounds was tested in parallel by measuring the cell viability using CellTiter-Glo assay system in the same wells.
Tox21 Assay Protocol Summary:
SBE-bla HEK 293T cells were dispensed at 4,000/well in 6 uL of assay medium into black wall/clear-bottom 1536-well plates using a Multidrop Combi (ThermoFisher Scientific, Waltham, MA) dispenser. After the assay plates were incubated at 37 C and 5% CO2 for an overnight, 23 nL of compounds dissolved in DMSO, positive controls or DMSO only was transferred to the assay plate by a Pintool station (Kalypsys, San Diego, CA). The assay plates were incubated at 37 C and 5% CO2 for 5 hr. One uL of LiveBLAzer B/G FRET substrate (Life Technologies) was added using a Flying Reagent Dispenser (FRD, Aurora Discovery, San Diego, CA) and the plates were incubated at room temperature for 2 hr. Fluorescence intensity (405 nm excitation, 460 nm and 530 nm emissions) was measured using an Envision plate reader (PerkinElmer, Shelton, CT). For cytotoxicity read, 4 uL of CellTiter-Glo reagent (Promega Corporation, Madison, WI) was added to each well of the assay plates using FRD. After 30min incubation at room temperature, the luminescence intensity was measured using ViewLux plate reader (PerkinElmer).

Row | Compound | outcome
1 | Nc1cc(Cl)cc(S(=O)(=O)O)c1O | inactive
2 | CC(=O)OCC(=O)[C@@]1(O)[C@H](OC(C)=O)C[C@H]2[C@@H]3CCC4=CC(=O)C=C[C@]4(C)[C@@]3(F)[C@@H](O)C[C@@]21C | inactive
3 | Cc1ccc2c(c1)c1c3n2CCNC3CCC1 (stereo not given) | inactive
4 | O=C(O)C(=O)Nc1cccc(-c2nn[nH]n2)c1 | inactive
5 | NC(Cc1c[nH]c2ccccc12)C(=O)O (stereo not given) | inactive
6 | Cc1ccccc1N1CCN(CCc2nnc3n2CCCC3)CC1 | inactive
7 | NS(=O)(=O)c1cc2c(cc1Cl)NC(C(Cl)Cl)NS2(=O)=O (stereo not given) | inactive
8 | CC(C)(C)NCCO | inactive
9 | CCCOC(=O)CCCCC(=O)OCCC | inactive
10 | CNC(=O)NC | inactive
11 | Cc1c(C(C)C)c(=O)n(-c2ccccc2)n1C | inactive
12 | O=C(/C=C/c1ccccc1)NCCO | inactive
13 | CCS(=O)(=O)CCn1c([N+](=O)[O-])cnc1C | inactive
14 | CCOC(=O)CC#N | inactive
15 | COC(OC)C(C)c1ccccc1 (stereo not given) | inactive
16 | Cc1cc(C)cc([N+](=O)[O-])c1 | inactive
17 | Cc1cccc(C(=O)O)c1[N+](=O)[O-] | inactive
18 | CCOc1ccc(NC(=O)OC(C)C)cc1OCC | inactive
19 | CCC(=O)OCCC(C)CCC=C(C)C (stereo not given) | inactive
20 | CCCCCCCCOC(C)=O | inactive

Row | Compound | outcome
21 | CC(=O)Nc1ccc(C)cc1 | inactive
22 | CCOC(=O)CCc1ccccc1 | inactive
23 | CCC1COC(=O)O1 (stereo not given) | inactive
24 | CCCCOC(=O)C(=O)OCCCC | inactive
25 | CC(C)c1ccccc1O | inactive
26 | CCCCOC(=O)C(C)OC(=O)CCC (stereo not given) | inactive
27 | CCCCC[Si](OCC)(OCC)OCC | inactive
28 | Cc1nc([N+](=O)[O-])cn1-c1ccc([N+](=O)[O-])cc1 | inactive
29 | CCCOCCOCCOCCO | inactive
30 | CC(C)COC(=O)/C=C/c1ccccc1 | inactive
31 | CCCCCC1CCCC(=O)O1 (stereo not given) | inactive
32 | O=C(COCCOCCOCC(=O)Nc1c(I)cc(I)c(C(=O)O)c1I)Nc1c(I)cc(I)c(C(=O)O)c1I | inactive
33 | CCCCCCCCCCCCC1CO1 (stereo not given) | inactive
34 | Cn1c(=O)c2c(ncn2CC2OCCO2)n(C)c1=O | inactive
35 | CCC(C)(CCC(C)C)C(=O)[O-].CCC(C)(CCC(C)C)C(=O)[O-].[Zn+2] (stereo not given) | inactive
36 | COc1cc2c3cc1Oc1cc(ccc1O)C[C@@H]1c4c(cc(OC)c(O)c4Oc4ccc(cc4)C[C@@H]3N(C)CC2)CC[N+]1(C)C | inactive
37 | Nc1ccc(C(=O)OCC(O)CO)cc1 (stereo not given) | inactive
38 | CNC(=O)C(c1ccccc1)c1ccccc1 | inactive
39 | Cc1ccccc1C | inactive
40 | NC(=O)NC(=O)Cc1ccccc1 | inactive
